This note sets out measurements from PubChem BioAssay (EPA / NIEHS).

Broadly, the AC50 is the concentration giving half of the maximal activity seen.

Inconclusive results are not listed. Activity calls are given as the source filed them. The calls were made as follows: active = hit-call score of the fitted dose curve at least 0.9, where 1 is the maximum; inconclusive = response in the unintended direction; inactive = score below 0.9.

Chain of Androgen Receptor/SRC-1 Co-activator, AR (gene 367) (P10275 whole entry, looked up, the tested form may be a part): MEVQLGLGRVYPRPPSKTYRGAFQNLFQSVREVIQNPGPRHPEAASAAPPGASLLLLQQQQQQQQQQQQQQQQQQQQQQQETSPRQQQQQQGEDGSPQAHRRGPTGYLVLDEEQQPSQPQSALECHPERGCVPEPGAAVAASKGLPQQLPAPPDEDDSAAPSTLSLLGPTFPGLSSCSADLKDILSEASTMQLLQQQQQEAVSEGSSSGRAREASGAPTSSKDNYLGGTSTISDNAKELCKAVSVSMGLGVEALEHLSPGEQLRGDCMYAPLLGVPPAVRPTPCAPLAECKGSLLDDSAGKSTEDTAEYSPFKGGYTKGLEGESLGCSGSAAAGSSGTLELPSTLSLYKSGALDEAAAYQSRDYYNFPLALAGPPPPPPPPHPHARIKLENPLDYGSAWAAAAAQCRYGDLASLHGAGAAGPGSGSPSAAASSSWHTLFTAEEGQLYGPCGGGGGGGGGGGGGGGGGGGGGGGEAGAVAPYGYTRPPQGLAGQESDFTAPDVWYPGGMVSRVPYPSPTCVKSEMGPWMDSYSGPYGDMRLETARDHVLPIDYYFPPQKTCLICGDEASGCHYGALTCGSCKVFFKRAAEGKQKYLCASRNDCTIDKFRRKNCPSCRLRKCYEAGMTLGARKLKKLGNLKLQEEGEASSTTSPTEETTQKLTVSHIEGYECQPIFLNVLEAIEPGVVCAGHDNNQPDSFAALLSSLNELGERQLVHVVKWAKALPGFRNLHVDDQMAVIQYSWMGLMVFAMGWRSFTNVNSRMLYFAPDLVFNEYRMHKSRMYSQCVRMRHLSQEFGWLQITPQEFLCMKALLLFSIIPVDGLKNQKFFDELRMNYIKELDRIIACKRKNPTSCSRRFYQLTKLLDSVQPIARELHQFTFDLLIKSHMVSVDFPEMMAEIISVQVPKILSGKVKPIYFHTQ

The assay addresses Androgen Receptor/SRC-1 Co-activator, AR (gene 367) (UniProt P10275). Briefly: OT_AR_ARSRC1_0480: Odyssey Thera (OT) 8-hour HEK293T Protein-Complementation Assay for Androgen Receptor/SRC-1 Co-activator (AID 2283354).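 Also: hits raise the complementation signal above DMSO so AC50 marks enhancers.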 The procedure: OT_AR_ARSRC1_0480 is a cell-based, single-readout assay that uses HEK293T, a human kidney cell line, with measurements taken at 8 hours after chemical dosing in a 384-well plate.OT_AR_ARSRC1_0480 is one of one assay component(s) measured or calculated from the OT_AR_ARSRC1_0480 assay. It is designed to make measurements of protein fragment complementation, a form of binding reporter, as detected with fluorescence intensity signals by Protein-fragment Complementation technology.Data from the assay component OT_AR_ARSRC1_0480 was analyzed into 1 assay endpoint. This assay endpoint, OT_AR_ARSRC1_0480, was analyzed in the positive analysis fitting direction relative to DMSO as the negative control and baseline of activity. Using a type of binding reporter, measures of receptor for gain-of-signal activity can be used to understand the binding at the pathway-level as they relate to the gene AR. Furthermore, this assay endpoint can be referred to as a primary readout, because the performed assay has only produced 1 assay endpoint. To generalize the intended target to other relatable targets, this assay endpoint is annotated to the nuclear receptor intended target family, where the subfamily is steroidal.
Protein-fragment complementation assay, or PCA, is a method for the identification and quantification of protein-protein interactions. In the PCA, the proteins of interest ("bait" and "prey") are each covalently linked to fragments of a third protein (e.g. DHFR, which acts as a "reporter"). Interaction between the bait and the prey proteins brings the fragments of the reporter protein in close proximity to allow them to form a functional reporter protein whose activity can be measured. The OT AR / SRC-1 assay assessed androgen receptor chemical interactions using a rapidly maturing, intensely fluorescent mutant of YFP known as Venus, rationally dissected into two separate fragments. […] Fusion constructs were transfected into HEK293T cells with a (Gly4Ser)2 linker between the AR/SRC-1 and YFP fragment genes to facilitate complementation when interacting proteins bring fragments into close proximity. The construct is stably expressed in HEK293T cells. […] Images were acquired on an Evotec Opera at 2 wavelengths (488 and 635nm), and the ratio of fluorescence in the nucleus relative to fluorescence in the cytoplasm (N/C Ratio) in the 488nm channel was calculated for a minimum of 400 cells per image. Both agonists and antagonists of the AR receptor induce nuclear translocation to varying degrees. […] The OT AR/SRC-1 assay was also run for 16 hours (see description for OT_AR_ARSRC1_0960).
For the compound `O=Cc1ccccc1C=O`, the AC50 is 66.1 µM (active).
On to `CSc1ccc(Oc2ccc(S(N)(=O)=O)cc2CN(C)C)cc1C`, for which the AC50 was 77 µM (active).
Regarding `Cc1cc(SC2=C(O)C[C@@](CCc3ccc(N)cc3)(C(C)C)OC2=O)c(C(C)(C)C)cc1CO`, the outcome was inactive.
`CCCCCCCCCC[N+](C)(C)[O-]`: the result was inactive.
Take `O=C1CCCCC1`: the call was inactive.
Regarding `Cc1c(C)c2c(c(C)c1O)CCC(C)(COc1ccc(CC3SC(=O)NC3=O)cc1)O2` (configuration not stated), the compound was classed as inactive.
For `O=C1OC(c2ccc(O)cc2)(c2ccc(O)cc2)c2ccccc21`, the AC50 was 60.1 µM (active).
`C#CC(O)C(CC)CCCC` (configuration not stated): the AC50 is 93.7 µM (active).
On to `NCCOCCOCCN`, for which the compound was classed as inactive.
Same read-out and setting: the result for `CCOCCOCCO` reads “inactive”; that for `O=C(Oc1ccccc1)c1cccc(C(=O)Oc2ccccc2)c1`, “inactive”.
Still for that read-out and setting: in the case of `C=CCCCCCCCCCCCC` it was “inactive”; in that of `CC(C)OC(=O)C(C)(C)Oc1ccc(C(=O)c2ccc(Cl)cc2)cc1`, “inactive”.
Regarding `Cc1ccc(-c2cc(C(F)(F)F)nn2-c2ccc(S(N)(=O)=O)cc2)cc1`, the AC50 was 72.6 µM (active).
Consider `CCC(C)N(C)C(=O)c1cc2ccccc2c(-c2ccccc2Cl)n1` (configuration not stated), for which the compound was classed as inactive.
Turning to `Nc1nc(=S)c2[nH]cnc2[nH]1`, the outcome was inactive.
In the case of `CC1=C(C)S(=O)(=O)CCS1(=O)=O`, the compound was classed as inactive.
